Compounds with a hit are over-represented: about 4.5% of the library has one in this group of screens.
NLRP3 yeast inh: NALP3 inhibition in yeast | AID 2825 | 0.39% of 330,000 active | inhibition, % at 10 µM | Yeast reconstituted NLRP3/ASC/caspase-1, beta-gal luminescence, 24 h;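 active = inhibition of 50% or more; inactive = inhibition below 50%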;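 also: plate controls were induced DMSO wells for no effect and uninduced yeast grown without galactose for full effect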
tim10-1 inh: inhibits growth of tim10-1 mutant yeast | 2.2% of 330,000 active | inhibition, % at 20 µM | AID 463190 | S. cerevisiae tim10-1 ts strain growth, BacTiter-Glo, 24 h;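 active = inhibition of at least 40%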;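 also: mutant grown at 25 °C; 0% = DMSO wells with yeast and 100% = wells holding no yeast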
SKKanGAS inh: SKKanGAS growth inhibition. S. pyogenes SKKanGAS, kanamycin growth, BacTiter-Glo, 6 h. inhibition, % at 7.5 µM. 1.3% of 300,000 active;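 active = mean replicate score, as percent of positive control median, at least 50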;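 also: strain carries kanamycin resistance gene driven by streptokinase promoter and grows in 40 µg/ml kanamycin; loss of luminescence reflects streptokinase promoter inhibition or plain growth inhibition; 0% = median of DMSO wells and 100% = positive control at its reference dose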
tim23-1 inh: tim23-1 yeast growth inhibition; S. cerevisiae tim23-1 growth, BacTiter-Glo luminescence, 24 h; inhibition, % at 20 µM; 1.3% of 330,000 active; AID 463212;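 active = growth inhibition of the mutant yeast at or above 50%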;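 also: temperature-sensitive mutant grown at 25 °C; plate controls were DMSO-treated mutant yeast for no effect and medium wells lacking yeast for full effect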
TIM10 inh: inhibits growth of TIM10 yeast strain | S. cerevisiae TIM10 strain growth, BacTiter-Glo luminescence, 24 h | inhibition, % at 10 µM | 1.4% of 330,000 active | AID 463195;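 active = inhibition of 40% or more at the single tested concentration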;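 also: wild-type TIM10 isogenic control strain grown at permissive 25 °C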
PfHsp90 set2: inhibits growth of yeast expressing Plasmodium falciparum Hsp90; AID 504621; 0.32% of 310,000 active; S. cerevisiae expressing PfHsp90, BacTiter-Glo ATP, 48 h; yeast lacking PDR1 and PDR3 efflux regulators; inhibition, % at 9.4 µM;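 active = every replicate shows inhibition above about 80%, whatever the replicate mean, limit read from the data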;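 also: 0% = DMSO neutral controls and 100% = 20 µM radicicol positive controls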
tim10-1 conf: tim10-1 yeast growth inhibition, confirmed; inhibition, % at 20 µM; 56% of 7,400 active; shares compounds with tim10-1 inh; S. cerevisiae tim10-1 ts strain growth, BacTiter-Glo, 24 h;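 active = inhibition of yeast growth at or above a set limit in either of two repeat tests at 20 µM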;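 also: tim10-1 mutant grown at permissive 25 °C to find synthetic lethal compounds; 0% = DMSO yeast wells and 100% = medium wells without yeast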
Starred values were filed as active, the others as inactive; nt = not tested or not shown.

SMILES | NLRP3 yeast inh | tim10-1 inh | SKKanGAS inh | tim23-1 inh | TIM10 inh | PfHsp90 set2 | tim10-1 conf
CCCc1cc(=O)[nH]c2nnc(SCC(=O)N3CC(C)OC(C)C3)n12 (centres undefined) | -5 | -7 | -1 | -27 | -2 | 11 | nt
C=CC[C@@H](CC(=O)N[C@H](CO)Cc1ccccc1)C(=O)N[C@@H](COC(=O)[C@@H](CC=C)Cc1ccc(F)cc1)Cc1ccccc1 | 6 | 4 | nt | 1 | 5 | 12 | nt
CC1(C)Cc2c(sc(NC(=O)C(=O)N3CCN(CCO)CC3)c2C(N)=O)CO1 | 20 | 22 | -6 | 7 | 7 | -20 | nt
O=C(Oc1c(CN2CCOCC2)cc(Cl)c2cccnc12)c1ccccc1F | 47 | 39 | 12 | 25 | 25 | 10 | nt
O=C1N/C(=C/c2ccc(Br)s2)C(=O)N1c1ccccc1 | 6 | 46* | -6 | 11 | -7 | -5 | 30
COC(=O)c1ccccc1NC(=S)NC(=O)C1CCCCC1 | 20 | 41* | -8 | 41 | 30 | -4 | 34*
COCCNc1ncnc2c1cnn2Cc1ccc(Cl)cc1 | 1 | 10 | -5 | 16 | 11 | 21 | nt
O=C(CSc1nc2nc3c(cc2c(=O)n1-c1ccccc1)CCCC3)Nc1cccc2ccccc12 | 0 | 43* | 21 | 12 | 1 | 7 | 9
CCN(CC)S(=O)(=O)c1ccc(C(=O)NCC2(N3CCOCC3)CCCCC2)cc1 | 25 | 1 | nt | -3 | 12 | nt | nt
COC(=O)C(C)(C(=O)OC)c1ccc(C(F)(F)F)cc1[N+](=O)[O-] | 5 | 17 | -5 | 15 | -9 | 11 | nt
CCOc1ccc(OCC)c(S(=O)(=O)N2CCCCC2C)c1 (centres undefined) | -1 | 43* | -11 | 46 | 20 | 9 | 11
Cc1ccccc1-n1c(SCC(=O)Nc2ccccc2)nc2nc3c(cc2c1=O)CCCC3 | 9 | 44* | 10 | 25 | 23 | 2 | 10
CCC1CN(C(=O)NCc2ccc(F)cc2)c2cc(C)ccc2O1 (centres undefined) | 27 | 41* | 8 | 21 | 10 | -42 | 24
O=C(c1ccc(-c2cccc(Cl)c2Cl)o1)N1CCOCC1 | -16 | 44* | 4 | 39 | 22 | -8 | 42*
O=c1c2ccccc2oc2ccc(C#CC3(O)CCCCC3)cc12 | -17 | 45* | 6 | 30 | 21 | -13 | 36*
COc1cc(-c2nnc(COc3ccc4cc(Br)ccc4c3)o2)cc(OC)c1OC | 3 | 24 | 6 | 19 | 13 | -10 | nt
COc1cc(C)ccc1Oc1ncnc(N)c1[N+](=O)[O-] | 16 | 19 | -1 | 20 | 7 | 1 | nt
CCn1c(C)cc(O)c(C(=O)Nc2cccc(Cl)c2)c1=O | 5 | 45* | 2 | 15 | -3 | -6 | 7
O=C(Cn1nc(-c2ccccc2)ccc1=O)N1CCCCC1 | 6 | 12 | 6 | 8 | -15 | -4 | nt
C(=C\c1ccccc1)/CSc1nnc(-c2ccccc2)n1Cc1ccco1 | 13 | 44* | 1 | 38 | 4 | nt | 26
O=C(O)c1ccc(-n2nc(C(F)(F)F)c3c2-c2ccoc2CC3)cc1 | -4 | 16 | -2 | 14 | 3 | nt | nt
O=C(Nc1nc(-c2ccco2)c(-c2ccco2)s1)C1CC(=O)N(c2ccc3c(c2)OCCO3)C1 (centres undefined) | 11 | 17 | 41 | 19 | 23 | -12 | nt
O=C(CN(Cc1ccco1)C(=O)CNS(=O)(=O)c1ccc(F)cc1)NCc1ccco1 | 2 | -12 | 17 | 4 | 14 | 5 | nt
O=C1CC(c2ccc(O)c(O)c2)Oc2cc(O)cc(O)c21 (centres undefined) | 4 | 0 | 1 | 1 | -2 | 1 | nt
COc1cc(-c2nc(C(=O)NCC3CCCO3)cc3c2[nH]c2ccccc23)cc(OC)c1OC (centres undefined) | 9 | 42* | 36 | 36 | 18 | nt | 19
SMILES | NLRP3 yeast inh | tim10-1 inh | SKKanGAS inh | tim23-1 inh | TIM10 inh | PfHsp90 set2 | tim10-1 conf
N#C/C(C(=O)N1CCCCC1)=C1/N=C(NC(=O)c2ccc(F)cc2)c2ccccc21 | 13 | 44* | -5 | 29 | 15 | -15 | -3
COc1cc(NC(=S)Nc2cccc(Cl)c2Cl)c(OC)cc1Cl | 18 | 42* | -5 | 37 | 35 | 11 | 25
COc1ccc(CCNC(=O)C2CCCN(S(=O)(=O)c3ccc(F)cc3)C2)cc1 (centres undefined) | -1 | 34 | -4 | 25 | 8 | -3 | nt
C(=C\c1ccccc1)/CSc1nnc(-c2ccncc2)n1Cc1ccco1 | 10 | 13 | -2 | 33 | 27 | 17 | nt
O=C(/C=C/C(Cl)(Cl)Cl)Nc1ccc(Cl)cc1 | nt | nt | nt | nt | nt | -3 | nt
CCOC(=O)Nc1ccc2c(CNC(C)c3ccccc3OC)cc(=O)oc2c1 (centres undefined) | 15 | 47* | 2 | 32 | 15 | -8 | 22
CC12C(=O)N(c3cccc(OC(=O)c4ccco4)c3)C(=O)C1C1c3ccccc3C2c2ccccc21 (centres undefined) | 13 | 42* | 4 | 39 | 20 | nt | 25
N#Cc1c(NC(=S)NC(=O)Cc2cccs2)sc2c1CCCCC2 | 4 | 47* | 59* | 33 | 19 | nt | 29
CCOc1cc(S(=O)(=O)N2CCCC2)c(C)cc1C | 39 | 11 | -8 | 15 | 12 | -14 | nt
O=c1[nH]c2ccc(S(=O)(=O)N3CCCCC3)cc2s1 | -9 | 12 | -2 | 14 | -2 | 16 | nt
C=C(C)CC1Nc2ccccc2NC1CC(=C)C (centres undefined) | 7 | 42* | 2 | 43 | 34 | 9 | 41*
Nc1ncnc(Oc2cccc(C(F)(F)F)c2)c1[N+](=O)[O-] | -21 | 43* | 18 | 43 | 10 | 14 | 27
CC1(C)Oc2ccc3ccc(=O)oc3c2/C(=C/NNC(N)=O)C1=O | 16 | -5 | -3 | 0 | -9 | 19 | nt
Cc1cc(NC(=O)C(C)SCC(=O)Nc2cc(C(F)(F)F)ccc2N2CCOCC2)no1 (centres undefined) | 22 | 19 | 0 | 5 | 10 | 13 | nt
O=C(Cc1ccc(Cl)cc1)Nc1ccc(Br)cn1 | 8 | 41* | 3 | 31 | 16 | -13 | 16
CCOc1ccccc1N1CCN(C(=S)NCc2ccccc2)CC1 | 7 | 44* | -3 | 36 | 13 | 3 | 19
Cc1ccccc1/C=N/Nc1ccnc2cc(Cl)ccc12 | nt | nt | -28 | nt | nt | -13 | nt
C/C(=N\OCC(=O)N/N=C/c1ccccc1)c1cccs1 | 6 | 15 | 0 | 32 | 28 | 9 | nt
CCN1C[C@@H]2[C@@H]3C(=O)N(C)C(=O)[C@@H]3[C@](C)(C1=O)N2C(=O)c1ccc(Cl)cc1 | nt | nt | nt | nt | nt | 22 | nt
Cc1cccc(/C(N)=N/OC(=O)c2ccncc2)c1 | 12 | 26 | -1 | 8 | 36 | -50 | nt
